Screens: PubChem BioAssay, several laboratories
In the library only some 21% were active in any assay of this set; here they are far more common.
CYP2C9 activ: human CYP2C9 activators, primary screen, biochemical, luminescence | recombinant CYP2C9, luciferin-H conversion; stronger effect = higher value; factor 1 = untreated enzyme, 0 = blocked | 96,000 compounds, 1.4% hits | AID 1024, 2008 | activation factor at 5 µM;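 active = activation factor of 2 or more for CYP2C9 at a 5 µM dose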;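 also: 0 = sulfaphenazole-blocked wells and 1 = vehicle-only wells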
Target sequence (P11712 whole entry, looked up): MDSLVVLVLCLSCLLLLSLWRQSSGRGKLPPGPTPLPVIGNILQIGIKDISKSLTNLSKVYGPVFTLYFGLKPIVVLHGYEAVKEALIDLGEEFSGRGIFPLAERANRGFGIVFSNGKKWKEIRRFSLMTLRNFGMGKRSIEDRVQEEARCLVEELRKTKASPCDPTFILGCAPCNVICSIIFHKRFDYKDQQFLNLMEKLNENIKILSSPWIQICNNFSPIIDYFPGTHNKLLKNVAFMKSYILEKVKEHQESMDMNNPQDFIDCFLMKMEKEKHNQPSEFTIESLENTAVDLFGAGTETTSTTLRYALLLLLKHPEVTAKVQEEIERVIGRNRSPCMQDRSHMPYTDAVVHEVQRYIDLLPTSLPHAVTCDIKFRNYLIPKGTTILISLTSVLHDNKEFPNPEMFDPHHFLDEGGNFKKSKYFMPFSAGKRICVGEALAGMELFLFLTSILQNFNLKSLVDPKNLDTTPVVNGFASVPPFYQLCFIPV
MRP resist rev: reversal of MRP1-mediated doxorubicin resistance, primary screen, H69AR cells, doxorubicin co-treatment; H69AR cells + 2 uM doxorubicin, CellTiter-Glo, 72 h; differential viability (reversal), % at 10 µM; 85,000 compounds, 0.04% hits; AID 602, 2007;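 active = viability drop by adding the cancer drug above about 55%, with treated viability meeting a 40% cutoff, limit read from the data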;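 also: viability without doxorubicin minus viability with 2 µM doxorubicin for each compound; larger differential means the compound sensitizes cells more to doxorubicin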
CYP2C9 inh: blockers of cytochrome P450 2C9 activity – biochemical, luminescence, ADME assay, primary screen. inhibition, % at 5 µM. AID 777, 2007. P11712. 96,000 compounds, 20% hits. CYP2C9 Supersomes, luciferin-H conversion;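 active = blocking of liver enzyme CYP2C9 beyond about 50% at 5 µM, limit read from the data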
CYP2C19 act: human CYP2C19 activators, primary screen, biochemical, luminescence; Cytochrome P450 2C19 (Homo sapiens), P33261; recombinant CYP2C19, luciferin-H EGE luminescence; stronger effect = higher value; 0 = fully inhibited enzyme, 1 = untreated enzyme; activation factor at 5 µM; 96,000 tested, under 10 active;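 active = activation factor of at least 2 at 5 µM in the primary screen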;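 also: 0 = wells with 2.5 mM tranylcypromine and 1 = vehicle-only wells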
CYP2C19 inhib: blockers of cytochrome P450 2C19 activity – biochemical, luminescence, ADME assay, primary screen; P33261; CYP2C19 Supersomes, luciferin-H EGE luminescence, 30 min; inhibition, % at 5 µM; 96,000 compounds, 21% hits;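 active = CYP2C19 inhibition above a set limit at 5 µM in the primary screen, cut at about 50% in these data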;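 also: plate controls were negative control wells for no effect and 2.5 mM tranylcypromine positive control for full effect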
MRP1 act: H69AR viability gain despite doxorubicin, primary screen, MRP-1 activator project, H69AR cells, CellTiter-Glo. 140,000 compounds, 0.61% hits. viability increase, % at 10 µM. viability rescue. AID 799, 2007;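 active = viability gain under doxorubicin at or above a set limit, the compound median plus 3 SD, cut at about 4.7% in these data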;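 also: MRP-1 overexpressing cells given doxorubicin 25 µM after compound pretreatment; 18-22 h compound pretreatment then 72 h with doxorubicin before readout; 0% = doxorubicin-only wells and 100% = vehicle-treated cells without doxorubicin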
The depositor's hits bear a star; · = no result shown.

SMILES	CYP2C9 activ	MRP resist rev	CYP2C9 inh	CYP2C19 act	CYP2C19 inhib	MRP1 act
O=C(CSCCSCC(=O)c1ccco1)c1ccco1	0.7	5.0	28.1	1	3.6	-3.3
Cc1noc(C)c1COC(=O)c1ccccc1Oc1ccccc1	0.1	26.2	89.2*	0	96.3*	-0.9
O=C(N1CCOCC1)N1CCN(S(=O)(=O)c2ccccc2)C1	1.1	9.7	-10.2	0.8	15.0	-0.1
COc1ccc(NC(=O)N2CCc3ccccc32)cc1	0.8	6.7	22.2	0.4	58.1*	-0.8
COC(=O)c1ccc(NC(=O)C2CC(=O)N(c3ccc(C)cc3)C2)cc1 (stereo not given)	·	-5.7	·	·	·	-1.9
Nc1nnc(SCCN2C(=O)c3ccccc3C2=O)s1	1.1	·	-7.8	1.2	-16.6	0.0
CCSc1nn2c(=O)c3ccccc3nc2s1	0.5	·	49.1	0.7	27.8	-0.8
CCOc1ccc(-n2cnnn2)cc1S(=O)(=O)NCCc1ccc(OC)c(OC)c1	0.9	-5.0	7.3	0.9	10.3	-3.5
COc1ccc(S(=O)(=O)Nc2cccc(NC(C)=O)c2)cc1	0.7	-2.1	29.5	0	95.3*	-2.0
COC(=O)C1=CNC=C(C(=O)OC)C1c1cccc(OC)c1	0.2	6.5	79.3*	0.1	85.9*	-1.4
Oc1c(C(c2cccs2)N2CCN(c3cccc(Cl)c3)CC2)sc2ncnn12 (stereo not given)	0.5	-22.8	53.6*	0.6	41.8	10.9*
O=C(CN(Cc1ccc(F)cc1)C(=O)Cn1nnc2ccccc21)NCC1CCCO1 (stereo not given)	·	13.2	·	·	·	-2.3
CCn1cnc2cc(NCc3nc4ccccc4n3C)ccc21	0.6	6.7	40.7	0.1	92.6*	-2.0
O=C(N/N=C\c1ccc(OC(=O)c2cccs2)cc1)c1ccc(Cl)cc1	·	·	·	·	·	0.6
O=C(NCc1cccnc1)c1csc2c1CCCC2	·	·	·	·	·	-1.6
Cc1ccc(N2CCN(C(=O)c3ccccc3)CC2)c(C)c1	0.2	6.8	75.8*	0	96.0*	2.2
Cc1ccc(S(=O)(=O)Cc2ccc(C(=O)NCc3ccc4c(c3)OCO4)o2)cc1	0	0.9	98.2*	0.2	84.3*	-1.1
Cc1ccccc1NC(=O)Cc1nnc(SCc2ccc(Cl)c(Cl)c2)n1C	0.8	·	17.7	0.8	23.7	-0.5
O=C(COC(=O)CCCSc1nc2ccccc2[nH]1)NC(=O)NC1CCCC1	1.5	-2.2	-51.8	0.9	12.6	-1.0
CC(C)C(=O)Nc1c(-c2cccs2)c(=O)c2ccccc2n1C	1.1	-7.9	-14.2	1	-0.7	-2.9
Cc1c(C(=O)N2CCc3ccccc3C2)sc2nc(-c3ccccc3)cn12	0.5	2.7	53.0*	0.4	58.8*	-3.0
O=C(c1ccc2nc(N3CCOCC3)sc2c1)N1CCC(Cc2ccccc2)CC1	0.7	7.9	31.0	0.2	80.5*	-0.9
COc1ccc(CNC(=O)CN(c2cc(C)cc(C)c2)S(=O)(=O)c2c(C)noc2C)cc1	0.8	7.1	22.7	0.6	36.6	-3.3
Cc1nnc(Sc2nc3c(c(=O)n(C)c(=O)n3C)n2Cc2ccc(Cl)cc2)s1	·	·	·	·	·	-2.5
Cc1cccc(NC(=O)c2ccc(COc3cccc4ccccc34)o2)n1	·	·	·	·	·	0.5
SMILES	CYP2C9 activ	MRP resist rev	CYP2C9 inh	CYP2C19 act	CYP2C19 inhib	MRP1 act
N#Cc1cn(-c2ccccc2)nc1C(=O)c1ccccc1	1	·	-0.5	0.5	50.3*	-0.8
Cc1csc(NC(=O)C2CCCN(S(=O)(=O)c3ccc4c(c3)oc(=O)n4C)C2)n1 (stereo not given)	0.5	1.4	49.0	0.5	51.6*	-0.5
COc1cc(NC(=O)Cn2ncc3c2-c2ccccc2OC3)cc(OC)c1OC	0.6	18.9	39.5	0.5	54.7*	-2.6
O=C(CSc1ncccn1)n1c2c(c3ccccc31)CCCC2	2.1*	·	-111.8	1	-2.9	-2.6
O=C(COC(=O)c1cc(-c2ccncc2)nc2ccccc12)Nc1ccc2c(c1)OCO2	·	·	·	·	·	-1.3
c1nc(N2CCOCC2)c2c3c(sc2n1)CCCC3	0.8	-17.9	24.0	0.4	64.6*	-1.5
COc1ccc(NC(=O)Cn2nc(C(F)(F)F)c3c2CCCC3)c(OC)c1	0.7	-0.6	27.0	0.3	74.6*	-1.6
Clc1ccc(OCc2nnc(-c3ccccc3Br)o2)c(Cl)c1	1.3	1.8	-28.3	1.1	-7.0	0.4
Cc1ccc(Oc2nn[nH]n2)cc1	0.3	·	70.5*	1.1	-5.0	0.2
COc1ccccc1N1CCN(S(=O)(=O)Cc2ccccc2Cl)CC1	4.3*	10.3	-331.3	0.3	73.3*	-0.5
CCCCn1nc2cc(C(=O)NCCc3cccs3)ccc2c1OCC	0.5	·	52.9*	0.4	61.4*	-0.9
CC/C(=N\NC(=O)c1csc(C)c1C)c1cccs1	0.9	·	13.5	0.3	74.7*	1.4
c1ccc2c(c1)CCCN2Cc1nnnn1CC1CCCO1 (stereo not given)	0.9	12.5	8.4	0.6	44.8	-1.3
COCCn1c(=NC(=O)c2ccc3c(c2)OCO3)c(C#N)cc2c(=O)n3cccc(C)c3nc21	1.1	23.5	-13.4	1.2	-22.9	-2.9
CCCCn1nc2cc(C(=O)NCC34CC5CC(CC(C5)C3)C4)ccc2c1OCC	0.3	·	71.2*	0.7	25.5	0.5
CC/C(=N\NC(=O)c1ccc(-c2ccccc2)cc1)C12CC3CC(CC(C3)C1)C2	0.6	·	39.3	0.3	67.1*	0.8
Cc1ccc(C(=O)CSc2nnnn2C(C)C)c(C)c1	0.7	16.3	34.5	0.2	76.7*	-0.2
COc1ccc(C2C3C(=O)N(Cc4ccccc4)C(=O)C3ON2c2ccccc2)c(OC)c1OC (stereo not given)	0.5	5.8	48.9	0.8	20.8	-4.5
O=C(Cc1ccccc1[N+](=O)[O-])NCc1ccccc1Cl	2.4*	·	-139.0	0.5	47.1	-2.4
O=C(NCc1ccccc1)NC(=O)c1ccccc1	1	24.4	4.8	0.6	37.3	1.6
N#C/C(=C/c1ccc(Sc2nc3ccccc3[nH]2)o1)c1cccc(Br)c1	0	-24.8	97.0*	0	96.4*	-5.9
CCOC(=O)c1[nH]c2ccccc2c1NC(=O)Nc1ccc(OC)cc1	0.7	·	27.0	0.5	48.1	-5.5
CCOC(=O)C1CN(C(C)(C)C)C(=O)C1=O (stereo not given)	·	·	·	·	·	-1.2
O=C(Nc1ccc(O)cc1)c1cc(S(=O)(=O)N2CCCC2)ccc1Cl	0.7	19.2	30.1	1	0.2	-1.6
CCOc1cc(CNc2ccc(OC)cc2)cc(Br)c1OCC(=O)NC(C)(C)C	0.4	·	58.7*	0.5	51.6*	-3.7
